# In the library only some 6.6% were active in any assay of this set; here they are far more common.
# Anthrax LF inh2 = anthrax lethal factor protease inhibition; P15917; multiplex microsphere protease cleavage assay, LF; inhibition, % at 10 µM; 360,000 tested, 0.12% active; AID 588501; also: plate controls were buffer without enzyme for full effect and enzyme alone for no effect
# Target sequence (P15917 whole entry, looked up): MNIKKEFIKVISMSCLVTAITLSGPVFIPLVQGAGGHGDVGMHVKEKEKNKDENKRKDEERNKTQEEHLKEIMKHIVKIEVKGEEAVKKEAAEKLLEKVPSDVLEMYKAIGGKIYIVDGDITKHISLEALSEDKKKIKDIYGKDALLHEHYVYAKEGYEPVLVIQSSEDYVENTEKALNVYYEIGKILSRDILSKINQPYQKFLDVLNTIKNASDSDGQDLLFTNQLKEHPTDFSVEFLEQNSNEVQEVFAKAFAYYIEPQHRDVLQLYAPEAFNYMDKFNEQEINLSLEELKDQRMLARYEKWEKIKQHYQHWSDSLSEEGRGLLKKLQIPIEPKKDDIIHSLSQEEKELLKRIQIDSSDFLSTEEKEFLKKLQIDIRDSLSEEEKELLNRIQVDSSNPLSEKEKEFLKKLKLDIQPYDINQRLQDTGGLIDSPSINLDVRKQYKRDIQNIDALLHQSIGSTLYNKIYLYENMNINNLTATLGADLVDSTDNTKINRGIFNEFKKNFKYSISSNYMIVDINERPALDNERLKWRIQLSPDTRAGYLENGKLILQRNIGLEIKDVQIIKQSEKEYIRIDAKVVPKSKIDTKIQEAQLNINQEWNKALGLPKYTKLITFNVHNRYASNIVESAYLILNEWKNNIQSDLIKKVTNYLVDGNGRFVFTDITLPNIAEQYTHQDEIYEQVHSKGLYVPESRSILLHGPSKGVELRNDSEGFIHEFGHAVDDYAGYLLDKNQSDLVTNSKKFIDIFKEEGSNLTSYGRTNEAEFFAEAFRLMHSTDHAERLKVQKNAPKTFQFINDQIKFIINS
# GDH-TPI counter-1 = counter-screen for M. tuberculosis FBA inhibitors: GDH-TPI coupled enzymes; GDH-TPI coupled enzyme counterscreen, NADH absorbance; inhibition, % at 4.8 µM; 360,000 tested, 1.2% active; in the data active = inhibition above about 30%;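 also: 0% = DMSO wells and 100% = wells lacking the enzyme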
# Bead autofluor = compound fluorescence in toxin protease inhibitor counterscreen; compound autofluorescence counterscreen, microsphere flow cytometry; stronger effect = higher value; fluorescence intensity (test concentration not listed); 360,000 tested, 3.1% active; in the data active = fluorescence intensity above about 16000; inconclusive = no clear call, values can overlap the other calls
# FBA Mtb inh = Mtb fructose-bisphosphate aldolase inhibition. P9WQA3. purified M. tuberculosis FBA, fluorescence read-out. inhibition, % at 1 µM. 360,000 tested, 2.3% active. AID 588726; in the data active = inhibition above about 27%;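 also: 0% = vehicle and 100% = reference inhibitor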
# BoNT-F LC inh = inhibitors of Botulinum neurotoxin F light chain protease | 360,000 tested, 0.22% active | AID 588497 | inhibition, % at 10 µM | Multiplex microsphere protease cleavage assay, flow cytometry; in the data active = inhibition above about 35%, passing the limit was not always enough; inconclusive = no clear call, values can overlap the other calls; also: plate controls were buffer without enzyme for full effect and enzyme alone for no effect
# BoNT A protease = blocks Botulinum neurotoxin A light chain protease; multiplex microsphere protease substrate cleavage, flow cytometry; inhibition, % at 10 µM; 360,000 tested, 0.17% active; also: plate controls were buffer without enzyme for full effect and enzyme alone for no effect
# Mtb FBA inh conf = confirmation of M. tuberculosis fructose-bisphosphate aldolase inhibitors | shares compounds with FBA Mtb inh | inhibition, % at 1 µM | purified M. tuberculosis FBA, fluorescence read-out | 5,600 tested, 78% active; in the data active = inhibition above about 27%;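 also: 0% = vehicle wells and 100% = reference inhibitor wells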
# GDH-TPI counter-2 = inhibits GDH-TPI coupling enzymes, flagging Mtb FBA hits. shares compounds with FBA Mtb inh. GDH-TPI coupled enzyme counterscreen, fluorescence. inhibition, % at 1 µM. 5,600 tested, 81% active. AID 652141; in the data active = inhibition above about 10%
# * marks the source's active call; other numbers are inactive results; ? = inconclusive; / = no result given; + = active, no number; ! = a repeat was not active. Rule as the data show it, unless noted: active = inhibition above about 30%; inconclusive = no clear call, values can overlap the other calls; inactive = below that.
SMILES,Anthrax LF inh2,GDH-TPI counter-1,Bead autofluor,FBA Mtb inh,BoNT-F LC inh,BoNT A protease,Mtb FBA inh conf,GDH-TPI counter-2
Fc1cccc(-n2c(-c3ccco3)nc3nc4ccccc4nc32)c1,-0.8,-7.0,2943,51.5*,-6.9,0.6,73.5*,49.0*
O=C(OCC(=O)N1CCCc2ccccc21)c1ccccc1NCCO,1.2,-9.3,6120,99.4*,-2.6,1.3,148.0*,140.0*
NNC(=O)c1cc(-c2cccs2)nc2ccccc12,-3.1,26.5,4523,44.4*,-3.6,0.2,110.2*,91.9*
COc1ccc(C2Nc3ccccc3C(=O)N2Cc2ccccc2)cc1 (centres undefined),-2.2,4.5,3437,39.1*,5.4,-2.8,166.8*,135.2*
O=C(COc1ccc2c3c(c(=O)oc2c1)CCCC3)NC(Cc1ccc(Cl)cc1)C(=O)O (centres undefined),-1.6,14.7,5379,67.0*,0.6,0.5,124.3*,100.5*
Cc1ccc(C(c2nnnn2CC2CCCO2)N2CCN(Cc3ccccc3)CC2)cc1 (centres undefined),-3.1,-3.5,4644,1.5,-4.5,-1.1,/,/
O=C(NC1CCCCC1)c1ccc(S(=O)(=O)N2CCCCC2)cc1,-0.6,-2.7,3393,-2.8,0.6,-0.6,/,/
O=C1c2ccccc2C(c2nnnn2-c2ccc3c(c2)OCCO3)N1C1CC1 (centres undefined),-10.6,/,4084,/,-4.8,-0.3,/,/
CCOC(=O)c1cc2c(=O)n3ccccc3nc2n(CCOC)c1=NC(=O)c1c(-c2c(F)cccc2Cl)noc1C,7.6,36.6*,4935,49.1*,4.9,17.5,177.8*,165.7*
Cc1nc(N2CCC(C)CC2)c2c(C)c(C(=O)Nc3ccc4c(c3)OCCO4)sc2n1,/,11.3,/,-0.5,/,/,/,/
COc1ccc2[nH]c(C(=O)NCCN3CCOCC3)cc2c1,-7.1,2.2,5993,77.0*,-5.2,2.1,43.0*,34.6*
Cc1ccc(CC(=O)NCc2ccc(Cl)cc2)cc1,0.5,-0.3,2569,-1.2,-2.3,-0.4,/,/
O=C(CCC(=O)N1CCN(c2ccccc2F)CC1)N1CCN(c2ccc(F)cc2)CC1,-4.5,-4.3,3421,-0.4,21.3,-1.7,/,/
CC(=O)Nc1cnc(/C=C\CCCO)cn1,-1.7,14.2,3370,31.6*,-1.1,-0.2,0.6,-4.0
Cc1ccccc1Nc1nc(N)[nH]c(=O)c1N=O,-7.2,/,6534,0.2,-9.2,0.1,/,/
NC(Cc1ccccc1)c1csc(Nc2ccc(C(=O)c3ccccc3)cc2)n1 (centres undefined),-3.9,13.3,3455,4.6,-21.9,-0.1,/,/
Cc1ccn2cc(-c3cccc(NC(=O)CCC(=O)O)c3)nc2c1,-7.4,7.5,3698,44.0*,-19.7,-4.3,44.7*,33.6*
CC(C)CN(C(=O)COC(=O)CCN1C(=O)c2ccccc2C1=O)C1CCS(=O)(=O)C1 (centres undefined),5.5,-5.2,3913,-10.6,-9.7,-0.6,/,/
COCCCn1c(-c2ccc(OC)cc2)nc2c1c(=O)[nH]c(=O)n2Cc1ccccc1,1.2,-8.6,5229,17.7,4.5,0.7,/,/
O=C(NNC(=O)c1cccc2ccccc12)c1ccc2c(c1)OCO2,3.3,3.4,5302,1.0,-3.4,0.0,/,/
N#Cc1sc2nc(C3CC3)cc(-c3ccc(Cl)cc3)c2c1N,-0.2,8.3,1998,12.1,-4.5,5.8,/,/
CCCN1C(=O)c2ccccc2NC1c1ccc(OC)c(CSc2ccccn2)c1 (centres undefined),-7.3,5.2,6662,55.7*,-6.3,0.1,140.3*,104.7*
COC(=O)c1cccc(NC(=O)C(C)(C)C)c1,3.9,7.7,3821,36.4*,5.3,-5.6,+,+
COc1ccccc1/C=N/n1c(N)c(C(=O)NC2CCCCC2)c2nc3ccccc3nc21,/,2.4,/,4.7,/,/,/,/
Nc1nc(Cn2nnc(-c3ccccc3F)n2)nc(N2CCOCC2)n1,2.1,6.2,4445,2.7,-8.4,-0.3,/,/
CCN(CC)C(=O)[C@H]1C[C@H](CC(=O)NCCCn2ccnc2)C(=O)N2CCc3c([nH]c4cc(-c5ccco5)ccc34)[C@]12C,0.8,-3.3,3415,26.1,0.9,0.2,/,/
Oc1ccc(Cl)cc1CNc1cnc2ccccc2c1,-9.4,30.0,3699,34.5*,-19.9,-3.4,+,169.5*

# Screens from PubChem.
